{
  "source": "PubChem BioAssay AID1851",
  "about": "(National Center for Advancing Translational Sciences (NCATS), 2009)",
  "note": "Out of some 16,000 compounds screened, about 5,700 (36%) were called active. Another 24% or so got no clear call; they are omitted. Calls come from the whole dose curve; as a rule, active = well fitted curve in the direction sought with a large enough effect; inconclusive = small, poorly fitted or top-dose-only effect, or effect the other way; inactive = no such curve, though single readings can be large or run the other way. The list shows a part of the results. % is set by controls: 0 for no effect and ±100 for the full control effect.",
  "data": [
    {"biological_target": "Cytochrome P450 1A2 (Homo sapiens) (UniProt P05177)", "sequence (P05177 whole entry, looked up)": "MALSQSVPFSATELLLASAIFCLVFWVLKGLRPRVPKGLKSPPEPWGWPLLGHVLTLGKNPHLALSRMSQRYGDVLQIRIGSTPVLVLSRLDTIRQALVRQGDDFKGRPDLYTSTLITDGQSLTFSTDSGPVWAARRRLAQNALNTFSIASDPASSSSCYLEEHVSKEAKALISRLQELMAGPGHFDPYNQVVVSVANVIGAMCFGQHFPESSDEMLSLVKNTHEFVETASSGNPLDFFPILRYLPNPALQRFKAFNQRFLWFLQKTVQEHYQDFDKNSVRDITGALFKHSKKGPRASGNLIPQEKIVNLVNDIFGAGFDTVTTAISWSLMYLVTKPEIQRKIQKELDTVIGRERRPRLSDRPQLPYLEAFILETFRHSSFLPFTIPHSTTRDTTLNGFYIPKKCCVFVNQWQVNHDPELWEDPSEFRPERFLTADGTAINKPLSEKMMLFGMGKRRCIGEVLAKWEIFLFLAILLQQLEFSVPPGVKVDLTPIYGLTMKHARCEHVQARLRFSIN", "assay": "Cytochrome panel assay with activity outcomes", "conditions": "recombinant CYP, pro-luciferin dealkylation, luminescence, p450-cyp1a2; series mostly up to 57.1 µM; activity, negative = inhibition: at the top concentration", "values": [
      {"smiles": "Brc1ccc(-c2csc(N3CCC(c4ccccc4)C3)n2)cc1", "note": "(configuration not stated)", "AC50": "2510 nM (active)"},
      {"smiles": "COc1cccc(C2=NOC(C(=O)NCCN3CCOCC3)C2)c1", "note": "(configuration not stated)", "activity, negative = inhibition": "14.5% (inactive)"},
      {"smiles": "COc1cc2cc3c4cc(OC)c(OC)cc4cc[n+]3c(C)c2cc1OC", "activity, negative = inhibition": "-21.4% [at 25.6 µM] (inactive)"},
      {"smiles": "COc1cc(C(=O)NCC(c2cccnc2)N2CCN(C)CC2)cc(OC)c1OC", "note": "(configuration not stated)", "AC50": "20000 nM (active)"},
      {"smiles": "Nc1nc(Br)c2ccccc2c1-c1ccc(F)cc1", "AC50": "1260 nM (active)"},
      {"smiles": "Cc1cccc(NC(=O)CSc2nc(-c3ccccc3)c(C#N)c(=O)[nH]2)c1C", "activity, negative = inhibition": "-3.73% (inactive)"},
      {"smiles": "COc1ccc(-c2nc(N)c3ncn([C@H]4O[C@@H](CO)[C@@H](O)[C@@H]4O)c3n2)cc1", "activity, negative = inhibition": "-13% [at 2.29 µM] (inactive)"},
      {"smiles": "O=C(c1cnccn1)N1CCC[C@@]2(CCN(c3ncccn3)C2)C1", "activity, negative = inhibition": "-14.5% (inactive)"},
      {"smiles": "CO[C@H]1[C@H](O[C@H]2O[C@@H](C)[C@@H](O[C@@H]3C[C@](C)(O)[C@H](OC(=O)CC(C)C)[C@H](C)O3)[C@@H](N(C)C)[C@@H]2O)[C@@H](CC=O)C[C@@H](C)[C@@H](O)/C=C\\C=C/C[C@@H](C)OC(=O)C[C@H]1OC(C)=O", "activity, negative = inhibition": "2.24% [at 25.6 µM] (inactive)"},
      {"smiles": "O=C(c1cnccn1)N1CCC[C@@]2(CCN(c3ccncc3)C2)C1", "activity, negative = inhibition": "-10.2% (inactive)"},
      {"smiles": "O=C1C2C3c4ccccc4C(c4ccccc43)C2C(=O)N1c1nc(-c2ccccc2)cs1", "note": "(configuration not stated)", "activity, negative = inhibition": "-8.29% (inactive)"},
      {"smiles": "O=c1cnc2cnc(Nc3ccccc3)nc2n1CCc1ccccc1", "AC50": "3160 nM (active)"},
      {"smiles": "CCOc1cc(/C=N/O)cc(Cl)c1OC", "AC50": "1410 nM (active)"},
      {"smiles": "O=C1[C@@H]2C=CC=CC2=NC(=S)N1CCN1CCC(=C(c2ccc(F)cc2)c2ccc(F)cc2)CC1", "activity, negative = inhibition": "-5.13% (inactive)"},
      {"smiles": "COc1ccc2c(c1)c(CC(=O)OCC(=O)O)c(C)n2C(=O)c1ccc(Cl)cc1", "activity, negative = inhibition": "-15.1% [at 25.6 µM] (inactive)"},
      {"smiles": "Cc1cccc(CNc2ccnc(-c3ccoc3)n2)c1", "AC50": "2000 nM (active)"},
      {"smiles": "O=C(O)CCCCn1ccc(=O)[nH]c1=O", "activity, negative = inhibition": "-6.18% [at 11.4 µM] (inactive)"},
      {"smiles": "N#Cc1cccc(NC(=O)N2CC[C@@]3(CCCN(C(=O)c4ccco4)C3)C2)c1", "activity, negative = inhibition": "-9.82% (inactive)"},
      {"smiles": "Nc1nc2c(c(=O)[nH]1)N[C@H](CCNc1ccc(C(=O)O)cc1)CN2", "activity, negative = inhibition": "-4.28% [at 11.4 µM] (inactive)"},
      {"smiles": "Cn1cc(-c2nc3cncnc3n(-c3ccccc3)c2=O)c2ccccc21", "AC50": "1580 nM (active)"},
      {"smiles": "CN1CCC(N(C)C(=O)CCc2nc3ccccc3c(=O)[nH]2)CC1", "activity, negative = inhibition": "-10.8% (inactive)"},
      {"smiles": "CCCCCc1nc2c(=O)[nH]c3ccccc3c2o1", "AC50": "398 nM (active)"},
      {"smiles": "C=CCc1cccc2cc(C(=O)N(CC)CC)c(=O)oc12", "AC50": "1410 nM (active)"},
      {"smiles": "CS(=O)(=O)Nc1cccc(-c2ccc3ncnc(NCCN4CCOCC4)c3c2)c1", "AC50": "25100 nM (active)"},
      {"smiles": "C/C(CCN1CCc2nc(-c3ccccc3)c(-c3ccccc3)cc2C1)=N\\OC[C@@H](O)COCc1ccco1", "activity, negative = inhibition": "-6.41% [at 11.4 µM] (inactive)"},
      {"smiles": "O=c1oc2cc(N=Cc3ccc4c(c3)OCO4)ccc2c2ccccc12", "AC50": "7.94 nM (active)"},
      {"smiles": "COc1ccc(C(=O)Nc2ccc(F)cc2F)cc1OC", "AC50": "14100 nM (active)"},
      {"smiles": "Cc1ccc(-c2nnn(CC(=O)N(c3ccccc3)C(C(=O)NCC3CCCO3)c3ccc(Cl)cc3)n2)cc1", "note": "(configuration not stated)", "activity, negative = inhibition": "9.48% (inactive)"},
      {"smiles": "CC(NC(=O)CCSc1nc(-c2ccco2)cc(C(F)(F)F)n1)c1ccccc1", "note": "(configuration not stated)", "AC50": "12600 nM (active)"},
      {"smiles": "CCCCCCCCCCCCCCCC(=O)NC(C)C", "activity, negative = inhibition": "-6.69% (inactive)"},
      {"smiles": "O=C(c1ccccc1)c1nc2ccccc2n(CCCn2c(=O)c(C(=O)c3ccccc3)nc3ccccc32)c1=O", "activity, negative = inhibition": "-29.7% (inactive)"},
      {"smiles": "c1ccc(C2CCC(N3CCC(N4CCCCC4)CC3)CC2)cc1", "note": "(configuration not stated)", "activity, negative = inhibition": "-5.53% (inactive)"},
      {"smiles": "CCOC(=O)Oc1c(OC)cc(C(=O)O[C@H]2C[C@H]3CN4CCc5c([nH]c6cc(OC)ccc56)[C@@H]4C[C@H]3[C@@H](C(=O)OC)[C@@H]2OC)cc1OC", "activity, negative = inhibition": "-4.49% [at 25.6 µM] (inactive)"},
      {"smiles": "Cc1c(Cl)cccc1Nc1ccccc1C(=O)O", "AC50": "3160 nM (active)"},
      {"smiles": "Cc1ccsc1/C=N/Nc1nc(Cl)c(Cl)cc1Cl", "AC50": "2000 nM (active)"},
      {"smiles": "COc1ccc2cc(C(=O)Nc3ccc(F)cc3)sc(=O)c2c1OC", "AC50": "1120 nM (active)"},
      {"smiles": "Cc1nn(Cc2ccc(Cl)cc2)c(C)c1NC(=O)Cn1nc([N+](=O)[O-])c(Cl)c1C", "activity, negative = inhibition": "-24.4% (inactive)"},
      {"smiles": "COc1ccccc1/C=C/C(=O)c1ccc(Cl)cc1", "AC50": "3550 nM (active)"},
      {"smiles": "CC(C)(C)CC(C)(C)c1cc(O)c(O)c(CN2CCCCC2)c1", "activity, negative = inhibition": "-0.989% [at 11.4 µM] (inactive)"},
      {"smiles": "O=S(=O)(Nc1ccc2oc(-c3ccccc3)nc2c1)c1ccccc1", "AC50": "5010 nM (active)"},
      {"smiles": "O=C(c1cccc(F)c1)N1CCC2(CCCN(Cc3ccccc3)C2)CC1", "activity, negative = inhibition": "10.3% (inactive)"},
      {"smiles": "O=C(N/N=C/C1C(c2ccccc2)C1(Cl)Cl)c1cccc(Br)c1", "note": "(configuration not stated)", "AC50": "2000 nM (active)"},
      {"smiles": "CN(C)CCn1c(CO)nc2c1c(=O)n(C)c(=O)n2C", "activity, negative = inhibition": "-6.02% [at 11.4 µM] (inactive)"},
      {"smiles": "Cc1ccc(-c2nc3c(=O)n(C)c4ccccc4c3o2)cc1", "AC50": "398 nM (active)"},
      {"smiles": "CC1CCCC(C)N1C(=O)c1cc(-c2ccc(Cl)c(Cl)c2)on1", "note": "(configuration not stated)", "AC50": "5010 nM (active)"},
      {"smiles": "CCOc1ccc(/C(O)=C2\\C(=O)C(=O)N(CCOCCO)C2c2ccccc2OC)cc1", "note": "(configuration not stated)", "activity, negative = inhibition": "-4.5% (inactive)"},
      {"smiles": "O=C(CCN1C(=O)c2cccc3cccc(c23)C1=O)N1CCN(Cc2ccc3c(c2)OCO3)CC1", "activity, negative = inhibition": "-23.1% (inactive)"},
      {"smiles": "c1ccc(-c2nc3ccccn3c2NCc2ccc3c(c2)OCO3)cc1", "AC50": "1780 nM (active)"},
      {"smiles": "COC(=O)[C@@]1(Cc2ccc(F)cc2)[C@H]2c3cc(C(=O)N(C)C)n(Cc4ccc(C)o4)c3C[C@H]2CN1C(=O)c1ccccc1", "activity, negative = inhibition": "-12.5% (inactive)"},
      {"smiles": "O=C(O)CCCC[C@H]1CCSS1", "activity, negative = inhibition": "0.489% (inactive)"},
      {"smiles": "Cc1ccccc1NC1=NC(=S)N(c2ccccc2)C12CCOC(C)(C)C2", "note": "(configuration not stated)", "activity, negative = inhibition": "10.8% (inactive)"},
      {"smiles": "Cc1noc(C)c1-c1cncnc1N1CCN(C)CC1", "activity, negative = inhibition": "-14.7% (inactive)"},
      {"smiles": "CCOC(=O)c1cnn(CCOC(=O)C(C)(C)C)c1NC(=O)C(C)(C)C", "activity, negative = inhibition": "-8.6% (inactive)"},
      {"smiles": "Cc1ccc(NC(=O)CCC(=O)c2ccc(F)cc2)cc1Cl", "AC50": "6310 nM (active)"},
      {"smiles": "CC1CCC(C(=O)O)([C@H](Br)C(=O)O)CC1", "note": "(some centres not stated)", "activity, negative = inhibition": "-8.77% [at 11.4 µM] (inactive)"},
      {"smiles": "COc1ccc(C(=O)Nc2cc(OC)cc(OC)c2)cc1", "AC50": "12600 nM (active)"},
      {"smiles": "O=C1C(CCS(=O)c2ccccc2)C(=O)N(c2ccccc2)N1c1ccccc1", "note": "(configuration not stated)", "activity, negative = inhibition": "-14.7% [at 25.6 µM] (inactive)"},
      {"smiles": "Cc1ccccc1C(=O)N1CCN(c2ccc([N+](=O)[O-])c(N3CCOCC3)c2)CC1", "activity, negative = inhibition": "-5.63% (inactive)"},
      {"smiles": "CN(c1ccccc1)c1nc(-n2ccnc2)nc(-n2ccnc2)n1", "AC50": "158 nM (active)"},
      {"smiles": "C=CCc1ccccc1OC[C@H](O)CNC(C)C", "AC50": "3160 nM (active)"},
      {"smiles": "COc1ccccc1-c1cc(NCc2ccccc2)ncn1", "AC50": "2510 nM (active)"},
      {"smiles": "CCOc1cc(C)c(S(=O)(=O)Nc2ccc3cn[nH]c3c2)cc1C", "AC50": "178 nM (active)"}
    ]}
  ]
}
